Source: PubChem
Shiga toxin inh: Shiga toxin inhibition; Vero cells, Shiga toxin protein synthesis inhibition reporter; inhibition, % at 38.7 µM; hit rate 9.2% among 290,000; in the data active = inhibition mostly above about 28%, no sharp cut-off; inactive = mostly below about 43%; also: 0% is about no effect
RE007 growth inh: less growth of the S. pombe RE007 Vpr strain; S. pombe RE007 Vpr strain, BacTiter-Glo ATP luminescence, 24 h; Potency, µM (titrated, usually from 92.2 µM), inactives show top-dose activity change, negative = less growth, most hits filed as inhibitors; hit rate 0.21% among 360,000; active = well fitted falling curve with a large enough effect; inconclusive = small, poorly fitted or top-dose-only effect; inactive = no such curve, though single readings can be large or run the other way; also: potency is read from the fitted curve at half-maximal effect; % is scaled to controls: 0 for no effect and ±100 for the full control effect; nearly all actives have a fitted effect of over 50% in size
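Fission yeast RE007 carrying one integrated HIV-1 vpr copy, seeded at OD 0.01 in PMG+AL medium with 23 nL pinned compound. Grown 24 h at 30 degrees; viability read by BacTiter-Glo luminescence after 5 min.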
Giardia FBPA inh: Giardia lamblia aldolase inhibition. A8B2U2. purified Giardia FBPA. Potency, µM (top dose mostly 59.6 µM), inactives show at the top dose activity, negative = inhibition, most hits filed as inhibitors. hit rate 0.71% among 290,000; also: potency is read from the fitted curve at half-maximal effect; % is scaled to controls: 0 for no effect and ±100 for the full control effect; nearly all actives have a fitted effect of over 55% in size
Target sequence (A8B2U2 whole entry, looked up): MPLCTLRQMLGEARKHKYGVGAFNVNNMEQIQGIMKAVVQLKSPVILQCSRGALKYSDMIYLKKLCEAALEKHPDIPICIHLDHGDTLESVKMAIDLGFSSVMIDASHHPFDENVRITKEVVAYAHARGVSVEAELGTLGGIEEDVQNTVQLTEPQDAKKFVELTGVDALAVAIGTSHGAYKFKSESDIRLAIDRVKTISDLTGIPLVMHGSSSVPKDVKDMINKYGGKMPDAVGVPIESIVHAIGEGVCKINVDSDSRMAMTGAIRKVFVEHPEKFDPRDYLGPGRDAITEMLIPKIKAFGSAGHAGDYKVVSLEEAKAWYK
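Giardia FBPA (40 nM reagent) was preincubated 10 min at RT with compound (up to 57.5 uM final), then substrate plus GAPDH/TPI/NAD/arsenate coupling system with diaphorase/resazurin was added; resorufin fluorescence (525/598 nm) was read after 20 min.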
CHX counter: affects cycloheximide protein synthesis inhibition readout, counter-screen; hit rate 12% among 300,000; cell reporter, cycloheximide protein synthesis inhibition counterscreen; max response, %; AID 2314; in the data active = max response mostly above about 13%, no sharp cut-off; inactive = mostly below about 14%; also: read at 38.3 µM for the half of the compounds with a filed dose; 0% is about no effect
Tb PYK inh: T. brucei pyruvate kinase inhibition | Q57TT1 | Potency, µM (top dose mostly 76.8 µM), without a hit: top-dose activity, negative = inhibition, usual class: inhibitors | hit rate 0.12% among 410,000 | TbPYK enzyme, Kinase-Glo Plus ATP luminescence, 45 min; also: potency is read from the fitted curve at half-maximal effect; % is scaled to controls: 0 for no effect and ±100 for the full control effect; nearly all actives have a fitted effect of over 50% in size
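ADP (130 uM final) triggers the TbPYK reaction after compound addition; incubation is 45 min at room temperature. Kinase-Glo Plus is then added and luminescence imaged. Normalized data are fitted to concentration-effect curves.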
LmPK inhibitor: LmPK (Leishmania mexicana) enzyme inhibition; Q27686; purified LmPK, Kinase-Glo ATP luminescence, 1 h; Potency, µM (series often up to 57.5 µM), without a hit: at the highest dose activity change, negative = inhibition, hits mostly inhibitors; hit rate 0.37% among 290,000; also: potency is read from the fitted curve at half-maximal effect; % is scaled to controls: 0 for no effect and ±100 for the full control effect
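Kinase-Glo luminescence read after 1 h RT reaction of 0.1 nM LmPK with 0.5 mM PEP and 0.1 mM ADP. Activity scaled between uninhibited and enzyme-free controls.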
* = called active by the depositor; ? = inconclusive; · = no result given; + = active, no number; [ ] = remark or other dose. The full list was thinned out, with hits kept by preference. Unless noted, calls follow the shape of the dose curve; as a rule, active = well fitted curve in the direction sought with a large enough effect; inconclusive = small, poorly fitted or top-dose-only effect, or another doubt; inactive = no such curve, though single readings can be large; an effect the other way counts as inactive or inconclusive.

SMILES	Shiga toxin inh	RE007 growth inh	Giardia FBPA inh	CHX counter	Tb PYK inh	LmPK inhibitor
O=c1ccc(-c2ccccc2)nn1Cc1ccc(F)cc1	23.0	23.0%	4.1%	9.8	-7.8%	-6.4%
COc1ccc(-c2cc(C(=O)Nc3ccc(O)cc3)c3ccccc3n2)cc1OC	61.5*	3.2%	-26.7%	28.2*	-0.4%	3.5%
CCOc1ccc(C(C)=O)cc1CSc1nnc(N)s1	-10.5	-8.9%	5.7%	-1.3	-6.0%	0.3%
O=C(c1ccc2c3n(nc2c1)-c1ccccc1CO3)N1CCCCC1	80.0*	?	0.4%	28.9*	?	6.31µM*
COc1ccc(C(=O)Cn2nnc(-c3ccccc3F)n2)cc1	3.2	-5.4%	0.3%	12.0*	-3.3%	2.9%
Cc1cc(C)cc(NC(=O)Nc2ccc(NC(=O)c3ccccc3O)cc2)c1	18.3	6.9%	-8.6%	4.1	-1.0%	2.6%
O=C(Nc1ccccc1)c1ccccc1I	42.5*	·	-1.6%	31.2*	·	·
C/C(CCc1ccccc1)=N\NC(=O)c1ccccc1	90.1*	0.6%	-2.8%	30.4*	0.7%	-0.4%
Cc1nccn1CCC(=O)NC1CC(C)(C)Cc2c1cnn2-c1ccccc1 (configuration not stated)	·	-4.0%	·	·	-12.8%	·
O=C(CSc1ncnc2sc3c(c12)CCCC3)c1ccccc1	15.4	12.5%	6.8%	0.9	-0.1%	1.1%
CC(=O)Oc1ccc(N(C(C)=O)S(=O)(=O)c2cccs2)c2ccccc12	-8.9	-11.7%	-26.7%	-3.6	-1.9%	3.9%
Cc1c(C(=O)Nc2cccc(F)c2)cnn1-c1ccccc1	63.6*	-28.1%	3.9%	39.0*	-6.9%	-9.9%
COc1cc(C(=O)N2CCCC(c3nc(-c4cccs4)no3)C2)cc(OC)c1OC (configuration not stated)	-6.4	4.3%	5.5%	-1.1	-17.5%	-0.8%
ClC1=CN(C2=NCCC2)CC1	·	-10.9%	·	·	3.1%	·
CCOC(=O)N=Nc1c2ccccc2c2nc3no[nH]c3nc12	27.2	5.01µM*	1.58µM*	4.7	2.9%	-5.4%
Cc1ccc(/C=C/C(=O)Nc2cc(C)on2)cc1	62.2*	-12.0%	-1.0%	58.4*	2.3%	-4.5%
O=C(c1cccc(COc2ccc(Cl)cc2Cl)c1)N1CCN(c2ccccn2)CC1	+	-28.5%	7.6%	91.9*	2.0%	1.4%
Nc1nc2c(ncn2C2OC(COC(=O)c3ccccc3)C(OC(=O)c3ccccc3)C2OC(=O)c2ccccc2)c(=O)[nH]1 (configuration not stated)	·	·	-6.1%	·	·	·
NNC(=O)c1ccc(Cn2cc(Br)cn2)o1	61.0*	-19.8%	-1.4%	27.2*	0.3%	2.7%
COc1ccc(Nc2cc(Nc3ccc(OC)cc3)ncn2)cc1	-3.5	-1.7%	6.6%	7.2	-2.6%	0.0%
COc1ccc(-c2nnc(SCc3ccc(C(=O)O)cc3)n2C)cc1OC	-0.2	-2.4%	-11.4%	-0.9	0.4%	3.9%
CC(CNC(=O)C1CCN(C(=O)N2CCOc3ccc(Cl)cc32)CC1)c1ccccc1 (configuration not stated)	·	·	·	·	-1.1%	·
COc1cccc(COc2cc3ccccc3nc2C)c1	57.8*	-21.6%	-9.7%	16.6*	2.2%	-3.6%
Clc1ccc(CNc2ncccn2)cc1	43.3*	6.6%	11.4%	26.5*	0.1%	-1.2%
O=C(Nc1ccc2oc(-c3ccccc3F)nc2c1)c1ccccc1Cl	·	·	·	·	1.4%	·
SMILES	Shiga toxin inh	RE007 growth inh	Giardia FBPA inh	CHX counter	Tb PYK inh	LmPK inhibitor
Cc1ccc(Nc2nnc(SCC(=O)Nc3cccc(S(=O)(=O)NC4=NCCCCC4)c3)s2)cc1	17.6	-5.1%	-13.5%	15.1*	-10.9%	0.0%
CC(C)c1ccc(/C=C/C(=O)CCC(=O)O)cc1	56.6	-11.0%	15.6%	42.5*	-19.9%	-4.3%
COc1ccccc1NC(=O)c1ccc(COc2ccccc2Br)o1	1.5	-13.0%	2.4%	-2.1	1.9%	-0.3%
Cc1nn2c(nc1=O)NNC2(C)C(C)(C)C (configuration not stated)	-8.8	16.4%	-20.9%	10.9	1.6%	-2.7%
C[C@](O)(C(=O)Nc1ccc(S(=O)(=O)c2ccccc2)cc1)C(F)(F)F	·	·	14.0%	·	·	·
Cc1nc(-c2noc(-c3ccccc3Cl)n2)c(C(F)(F)F)o1	46.7*	-8.9%	3.6%	60.6*	-0.7%	-19.9%
CC(=O)c1ccc(N2CCC(C)CC2)c(F)c1	40.7	-24.1%	3.9%	28.8*	-1.3%	-7.6%
COC(=O)CCC(=O)COc1ccc(OC)cc1C#N	40.3	-0.6%	0.5%	22.9*	-3.6%	-10.3%
CCS(=O)(=O)NCc1csc(-c2ccccc2)n1	9.9	13.2%	2.2%	14.8*	4.1%	-7.1%
c1ccc(Nc2scc(-c3ccccc3)[n+]2Cc2ccco2)cc1	158.0*	-19.1%	-15.5%	52.1*	-3.6%	1.1%
CCN(CC)S(=O)(=O)c1ccc(NC(=O)c2cccs2)cc1	0.6	-2.4%	2.8%	16.2	1.7%	3.2%
COc1cccc(CNC(=O)Cn2c(=O)ccc3cc(S(=O)(=O)N4CCC(C)CC4)ccc32)c1	·	·	·	·	-13.7%	·
COc1ccc(-c2cn3nc(SCC(=O)Nc4cccc(C)c4C)ccc3n2)cc1	·	·	·	·	-0.9%	·
Cc1ccc2oc(-c3ccc(Cl)c(NC(=O)c4ccc(OC(C)C)cc4)c3)nc2c1	·	·	·	·	-2.7%	·
COc1cc(CNc2ccc3[nH]c(=O)[nH]c3c2)cc(Cl)c1OCC(=O)NC(C)(C)C	-15.9	-15.2%	9.98µM*	11.3	-20.0%	-4.4%
O=C(Cc1ccc(Br)cc1)N/N=C/c1ccc(-c2cccc(C(=O)O)c2)o1	101.6*	9.1%	15.3%	31.3*	-0.8%	8.6%
O=C1NC[C@H](CCCCN2C[C@H](Cc3ccccc3)N(CCc3ccc(O)cc3)C(=O)C2=O)N(CC2CCCCC2)C1=O	·	5.3%	·	·	-3.1%	·
CN(C)c1ccc(-c2c(-c3ccc4c(c3)OCO4)noc2-c2ccsc2)cn1	40.1*	-16.6%	-10.2%	28.1*	-7.6%	-6.5%
Cc1cc(C)cc(NC(=O)N2CCN(C)c3ncccc32)c1	·	·	·	·	-4.0%	·
CN(C)/N=C/C=C1\CCC/C(=C/c2cccs2)C1=O	82.0*	1.5%	1.4%	60.9*	0.1%	-1.2%
CC(C)COC(=O)N1CCN(S(=O)(=O)c2ccc3c(c2)CCC3)CC1	·	8.5%	·	·	-3.3%	·
